The whole screen tested about 52,000 compounds, of which about 1,700 (3.3%) were called active. The sample as a whole holds a higher share of actives than the screen did. Values without a mark were called inactive. Rule as the data show it: active = survival mostly below about 52% (no sharp cut-off); inactive = mostly above about 56%.
What follows are compounds tested on Wild type (assay: S. aureus survival, RN4220 and DeltatarO strains – OD600, teichoic acid synthesis inhibitors, primary screen (AID 463173)). Details: S. aureus RN4220 wild type/DeltatarO growth, OD600, 18 h, hits give low values, screened at 18.75 µg/mL (by protocol).

First: CCCCc1ccc(NC(=O)c2ccc3c(c2)CCN3S(=O)(=O)CC)cc1
Second: CCCCCn1c(=O)[nH]c2cc(C(=O)Nc3ccc(OC)c(OC)c3)ccc2c1=O
The survival of the first is higher: 80% for the first, 74% for the second.

First: Cc1ccccc1NC(=O)c1c(NC(=O)C(C)Oc2cccc(Cl)c2)sc2c1CCCC2 (stereo not drawn)
Second: Cc1ccc2cccc(NC(=O)c3ccc(-c4cccc(Cl)c4)o3)c2n1
The survival of the first is lower: 61% for the first, 66% for the second.

First: Cc1c(CC(=O)NCCc2ccccc2)c(=O)oc2c(C)c3occ(C(C)(C)C)c3cc12
Second: CCOc1ccccc1CNC(=O)CN1C(=O)CCn2nc(-c3cn(C)c4ccccc34)cc21
The survival of the first is lower: 84% for the first, 87% for the second.

Going from `COc1ccc(-n2c(-c3ccco3)nc3c(cnn3-c3ccc(Cl)cc3)c2=O)cc1` to `Cc1ccc2cccc(NC(=O)c3ccc(-c4cc(Cl)ccc4Cl)o3)c2n1`, the survival falls from 90% to 71%.

Compared with `CC1CCN(C(=O)Cn2cc(SCC(=O)Nc3ccccc3C(F)(F)F)c3ccccc32)CC1`, `COc1ccc(CNC(=O)CN2C(=O)CCn3nc(-c4cn(C)c5ccccc45)cc32)cc1` is lower in survival: 105% for the first, 80% for the second.

Compared with `COc1ccc(N2CCN(C(=O)CCn3nc(C)c(S(=O)(=O)N4CCCC4)c3C)CC2)cc1`, `COc1cccc(N2CCN(C(=O)CCn3nc(C)c(S(=O)(=O)N4CCCC4)c3C)CC2)c1` is lower in survival: 80% for the first, 76% for the second.

First: CC(C)N(C(=O)CN1CCN(Cc2ccccc2)CC1)C(C)C
Second: O=C(NCc1ccncc1)C1CCN(S(=O)(=O)c2ccccc2)CC1
The survival of the first is lower: 107% for the first, 109% for the second.

Compared with `COC(=O)CNC(=O)N1CCN(S(=O)(=O)c2ccc3c(ccn3C)c2)CC1`, `CCOC(=O)CCNC(=O)N1CCN(S(=O)(=O)c2ccc3c(ccn3C)c2)CC1` is higher in survival: 79% for the first, 113% for the second.

First: CCOC(=O)c1ccc(N=C2NC(=O)/C(=C/c3ccc(N4CCOCC4)cc3)S2)cc1
Second: COc1ccc2c(c1)c1c(c(=O)n(-c3cccc(C)c3)c(=O)n1CC(=O)N1CCCC1)n2C
The survival of the first is higher: 107% for the first, 82% for the second.

Compared with `CCOc1ccc(-c2c(C)nn3c(C)c(C(=O)NCc4ccc(Cl)cc4)cnc23)cc1OCC`, `CCOc1cc(C(=O)Nc2cccc3cccnc23)cc(OCC)c1OCC` is lower in survival: 123% for the first, 23% for the second.

Compared with `Cc1ccc2cccc(NC(=O)c3cccc4c(Cl)cccc34)c2n1`, `Cc1ccc2cccc(NC(=O)c3cccc4c(Br)cccc34)c2n1` is higher in survival: 69% for the first, 134% for the second.

First: O=C(Nc1ccc(Br)c2cccnc12)c1cccc2ccccc12
Second: O=C(Nc1cccc2cccnc12)c1cccc2c(Br)cccc12
The survival of the first is lower: 35% for the first, 77% for the second.

Going from `Cc1ccc(C(=O)Nc2cccc3cccnc23)cc1Cl` to `CCOc1ccccc1C(=O)Nc1cccc2ccc(C)nc12`, the survival falls from 75% to 49%.

Going from `COc1cccc(NC(=O)CCc2nnc3n(Cc4ccccc4Cl)c(=O)c4ccccc4n23)c1` to `COc1ccccc1NC(=O)CSc1ncc2c(n1)-c1cc(Cl)ccc1N(Cc1ccccc1)S2(=O)=O`, the survival falls from 84% to 77%.

First: CCOC(=O)c1cccc(NS(=O)(=O)c2c(C)nc3sc(C)cn3c2=O)c1
Second: CCc1cccc(NC(=O)CNS(=O)(=O)c2ccc3nc(C)sc3c2)c1
The survival of the first is higher: 81% for the first, 72% for the second.

Going from `Cc1ccc(NC(=O)CC(C)S(=O)(=O)c2ccc3c(c2)NC(=O)CO3)c(Cl)c1` (stereo not drawn) to `COc1ccc(NCc2cc3cc4c(cc3n(CC(=O)Nc3cc(C)cc(C)c3)c2=O)OCO4)cc1`, the survival falls from 87% to 60%.

Compared with `CCOc1ccc(NC(=O)CCCc2nc(-c3cccc(OC)c3)no2)cc1`, `COc1ccc(Nc2cc(C(=O)NCc3cccs3)c3ccccc3n2)cc1` is higher in survival: 87% for the first, 145% for the second.

Compared with `Cc1nnc(SCc2cc(=O)n3c(C)cccc3n2)s1`, `Cc1cccc(C(=O)Nc2cccc(OCc3cc(=O)n4c(C)csc4n3)c2)c1` is lower in survival: 81% for the first, 79% for the second.

First: Cc1cccc(-c2nnc(SCC(=O)OC(C)C)n2C)c1
Second: CCC(=O)n1nc(-c2ccc(OC)cc2)nc1SC
The survival of the first is higher: 106% for the first, 100% for the second.

Compared with `COc1ccc(Br)cc1C(=O)Nc1cccc2ccc(C)nc12`, `COc1ccc(Nc2cc(C(=O)NCc3ccccc3)c3ccccc3n2)cc1` is higher in survival: 63% for the first, 112% for the second.

Going from `Cc1cc(=O)n(Cc2c(F)cccc2Cl)c2c1c(C)nn2C` to `Cc1nn(C)c2c1c(-c1ccccc1)cc(=O)n2Cc1ccccc1F`, the survival rises from 71% to 120%.

First: Cc1oc(-c2ccc(Cl)cc2)nc1Cn1c(=O)cc(C)c2c(C)nn(-c3ccccc3)c21
Second: Cc1ccc(-c2nc(Cn3c(=O)cc(-c4ccccc4)c4c(C)nn(C)c43)c(C)o2)cc1
The survival of the first is lower: 83% for the first, 120% for the second.

Going from `Cc1oc(-c2ccccc2)nc1Cn1c(=O)cc(-c2ccccc2)c2c(C)nn(C)c21` to `CCOc1ccc(-c2nc(Cn3c(=O)cc(C)c4c(C)nn(-c5ccc(C)cc5)c43)c(C)o2)cc1`, the survival rises from 76% to 87%.

For `CCOc1ccc(CNC(=O)CN2C(=O)CCn3nc(-c4cn(C)c5ccccc45)cc32)cc1OC`, the survival was -6% (active).
With `Cc1nn(CCC(=O)N2CCN(c3ccccc3)CC2)c(C)c1S(=O)(=O)N1CCCC1` the survival was -6% (active).
In the case of `CCOC(=O)CNC(=O)N1CCN(S(=O)(=O)c2ccc3c(ccn3C)c2)CC1`, the survival is reported as 0% (active).
With `Cc1ccc2cccc(NC(=O)c3cccc4ccccc34)c2n1` the survival was -10% (active).
`O=C(Nc1cccc2cccnc12)c1ccc(-c2cccc(Cl)c2)o1` was tested, and the survival was 0% (active).
In the case of `CC(C)c1ccc(C(=O)Nc2cccc3cccnc23)cc1`, the survival is reported as -3% (active).
In the case of `O=C(Nc1cccc2cccnc12)c1cccc2ccccc12`, the survival is reported as 1% (active).
`COc1c(C)cccc1C(=O)Nc1cccc2ccc(C)nc12` was tested, and the survival was -14% (active).
For `CCOc1ccc(-c2nc(Cn3c(=O)cc(C)c4c(C)nn(-c5ccccc5)c43)c(C)o2)cc1`, the survival was 14% (active).
In the case of `Cc1cccc(-c2nc(Cn3c(=O)cc(-c4ccccc4)c4c(C)nn(C)c43)c(C)o2)c1`, the survival is reported as -6% (active).
For `Cc1nn(C)c2c1c(-c1ccccc1)cc(=O)n2Cc1c(F)cccc1Cl`, the survival was -6% (active).
In the case of `COc1ccc(Nc2cc(C(=O)NCc3ccccc3OC)c3ccccc3n2)cc1`, the survival is reported as -6% (active).
